Experimental findings from PubChem BioAssay (NCATS) are described below.

“And” between values parts separate entries of the source, which are not always exact repeats. Equal entries are not always repeated. Inconclusive results are not listed. A call without a number means that no potency is given here. The source made the active and inactive calls. Unless noted, the call rests on the fitted dose curve; in most records, active means well fitted curve in the direction sought with a large enough effect; inconclusive means small, poorly fitted or top-dose-only effect, or another doubt; inactive means no such curve, though single readings can be large; an effect the other way counts as inactive or inconclusive.

In one test the target is Luciferin 4-monooxygenase (Photinus pyralis) (UniProt P08659). The experiment in a line: Biochemical firefly luciferase enzyme assay for NPC (AID 624030).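 Further: purified P. pyralis luciferase at 10 nM with luciferin and ATP substrate; nearly all actives have a fitted effect of over 70% in size.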 To be noted: purified P. pyralis luciferase, luminescence, 5 min; series mostly up to 58.6 µM. The essentials: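 Purified P. pyralis luciferase at 10 nM in 50 mM Tris Acetate (final), luminescence read within 5 minutes of enzyme addition to compounds. Activity normalised to PTC124 versus DMSO; concentration-response curves classed by r2, magnitude and activity.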
Sequence of Luciferin 4-monooxygenase (Photinus pyralis) (P08659 whole entry, looked up): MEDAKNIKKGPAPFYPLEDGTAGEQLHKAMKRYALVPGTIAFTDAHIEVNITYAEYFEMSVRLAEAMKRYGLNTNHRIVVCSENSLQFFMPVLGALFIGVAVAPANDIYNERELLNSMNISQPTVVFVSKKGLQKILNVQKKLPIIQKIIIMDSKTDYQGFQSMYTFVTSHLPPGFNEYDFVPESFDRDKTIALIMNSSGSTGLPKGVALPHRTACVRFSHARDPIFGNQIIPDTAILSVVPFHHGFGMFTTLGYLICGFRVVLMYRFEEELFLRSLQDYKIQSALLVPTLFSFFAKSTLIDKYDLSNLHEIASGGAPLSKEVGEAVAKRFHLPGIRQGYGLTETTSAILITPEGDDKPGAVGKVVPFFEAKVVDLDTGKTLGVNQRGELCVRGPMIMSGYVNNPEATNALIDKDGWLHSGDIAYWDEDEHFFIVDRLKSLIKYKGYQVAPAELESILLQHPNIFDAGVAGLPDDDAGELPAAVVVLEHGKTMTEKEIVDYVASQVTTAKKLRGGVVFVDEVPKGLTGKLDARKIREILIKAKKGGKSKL
As to `C[N+]1([O-])[C@@H]2CC(OC(=O)[C@@H](CO)c3ccccc3)C[C@@H]1[C@H]1O[C@H]12` (stereo not given in full), the Potency entry is “inactive”.
As for `ClC1=C(Cl)C2(Cl)C3C4CC(C5OC45)C3C1(Cl)C2(Cl)Cl` (stereo not given), the Potency entry is “inactive”.
Take `CCNC[C@H](O)c1cccc(O)c1`: the Potency entry is “inactive”.

Tested on in another test: not listed separately
The experiment in a line: S16 Schwann cell viability assay (CellTiter-Glo assay) (AID 624031).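 Further: native untransfected S16 rat Schwann cells; nearly all actives have a fitted effect of over 70% in size.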 To be noted: S16 rat Schwann cells viability, 24 h; series mostly up to 57.5 µM. The essentials:
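Counter-screen for cytotoxicity: parental S16 rat Schwann cells lacking the PMP22 reporters, treated 24 h with compound, viability from cellular ATP by CellTiter-Glo luminescence, normalized to DMSO (0%) and no-cell wells.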
(In ATP-based viability assays light output follows the ATP content of the culture.)
For the compound `C[N+]1([O-])[C@@H]2CC(OC(=O)[C@@H](CO)c3ccccc3)C[C@@H]1[C@H]1O[C@H]12` (stereo not given in full), the Potency entry is “inactive”.
Still for that read-out and setting: the result for `ClC1=C(Cl)C2(Cl)C3C4CC(C5OC45)C3C1(Cl)C2(Cl)Cl` (stereo not given) reads “inactive”; that for `CCNC[C@H](O)c1cccc(O)c1`, “inactive”.

Tested on in another test: not listed separately
Description: S16 Schwann cell PMP22 intronic element firefly luciferase assay (AID 624032). Further: nearly all actives have a fitted effect of over 30% in size. Further: potency means the concentration at half of the fitted maximal effect. To be noted: S16 rat Schwann cells, PMP22 element FLuc, 24 h; series mostly up to 57.5 µM. In short, it runs like this:
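Rat S16 Schwann cells stably carrying firefly luciferase driven by a PMP22 intronic element, in 10% FBS, treated 24 h at 37 C. ONE-Glo luminescence normalized to PTC124 control and DMSO (0%); curves classed by r2, magnitude and activity.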
On to `C[N+]1([O-])[C@@H]2CC(OC(=O)[C@@H](CO)c3ccccc3)C[C@@H]1[C@H]1O[C@H]12` (stereo not given in full), for which the Potency result was “inactive”.
In the case of `ClC1=C(Cl)C2(Cl)C3C4CC(C5OC45)C3C1(Cl)C2(Cl)Cl` (stereo not given), the Potency entry is “inactive”.
In the case of `CC(C)C[C@H]1C(=O)N2CCCC2[C@]2(O)O[C@](NC(=O)[C@@H]3C=C4c5cccc6[nH]c(Br)c(c56)C[C@H]4N(C)C3)(C(C)C)C(=O)N12` (stereo not given in full), the Potency was 8.09 µM (active).
As for `CCNC[C@H](O)c1cccc(O)c1`, the Potency entry was “inactive”.

Tested on in another test: not listed separately
The experiment in a line: S16 Schwann cell PMP22 intronic element beta-lactamase assay (AID 624044; calls by dose curve; further: nearly all actives have a fitted effect of over 15% in size). The conditions noted are these: S16 rat Schwann cells, PMP22 element beta-lactamase FRET, 24 h; ratio activity, negative = inhibition: at 38.3 µM (top of the series) unless noted. The essentials:
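Rat S16 Schwann cells with beta-Lac driven by a PMP22 intronic element, compound-treated 24 h at 37 °C. LiveBLAzer FRET B/G read: 460 nm normalized to potassium clavulanate vs DMSO; 535 nm FRET as viability; concentration-effect curves classified.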
In the case of `C[N+]1([O-])[C@@H]2CC(OC(=O)[C@@H](CO)c3ccccc3)C[C@@H]1[C@H]1O[C@H]12` (stereo not given in full), the Potency result was “inactive”.
As to `ClC1=C(Cl)C2(Cl)C3C4CC(C5OC45)C3C1(Cl)C2(Cl)Cl` (stereo not given), the Potency result is “inactive”.
The same measure, in the same setting: to `CCNC[C@H](O)c1cccc(O)c1` belongs “inactive”.

Tested on in another test: not listed separately
The experiment in a line: qHTS assay for small molecule agonists of the antioxidant response element (ARE) signaling pathway (AID 651741; active means well fitted activation curve with a large enough effect in the signal ratio; the % refers to the signal ratio; further: potency means the concentration at half of the fitted maximal effect). The conditions noted are these: HepG2 ARE-bla reporter, beta-lactamase FRET ratio, 16 h; series mostly up to 96 µM. The essentials: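 CellSensor ARE-bla HepG2 cells (2,000/well) carrying ARE-driven beta-lactamase, exposed 16 h at 37 C. LiveBLAzer B/G FRET substrate added for 2 h at room temperature; fluorescence intensity read.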
Take `CCNc1nc(Cl)nc(NC(C)C)n1`: the Potency entry is “inactive”.
Consider `ClC1=C(Cl)C2(Cl)C3C4CC(C5OC45)C3C1(Cl)C2(Cl)Cl` (stereo not given), for which the Potency is 42.2 µM (active).
Regarding `CCOCN(C(=O)CCl)c1c(C)cccc1CC`, the Potency is 7.5 µM (active) and 7.7 µM (active).
In the case of `ClC(Cl)=C(c1ccc(Cl)cc1)c1ccc(Cl)cc1`, the Potency was 66.8 µM (active).
`ClC1=C(Cl)C2(Cl)C3C4C=CC(C4)C3C1(Cl)C2(Cl)Cl` (stereo not given): the Potency is 66.8 µM (active).
With `O=C(O)COc1ccc(Cl)cc1Cl`, the Potency is 48.6 µM (active).
Take `COC(=O)NC(=S)Nc1ccccc1NC(=S)NC(=O)OC`: the Potency is 37.6 µM (active).
On to `COP(=S)(OC)Oc1ccc([N+](=O)[O-])cc1`, for which the Potency entry was “inactive”.
Still for that read-out and setting: to `O=S1OCC2C(CO1)C1(Cl)C(Cl)=C(Cl)C2(Cl)C1(Cl)Cl` (stereo not given) belongs 66.8 µM (active); to `C=CCc1ccc(OC)cc1`, “inactive”.
Still for that read-out and setting: the result for `CNC(=O)O/N=C/C(C)(C)SC` reads 27.3 µM (active); that for `CCc1cccc(CC)c1N(COC)C(=O)CCl`, 13.3 µM (active) and 24.3 µM (active).
